# Compounds with a hit are over-represented: about 2.8% of the library has one in this group of screens.
# PvdQ acylase = blocks Pseudomonas aeruginosa PvdQ acylase activity; purified PvdQ acylase, fluorescence plate reader; inhibition, % at 10 µM; 0.063% of 340,000 active; AID 488965; in the data active = inhibition above about 30%, passing the limit was not always enough; inconclusive = no clear call, values can overlap the other calls;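 note: 0% = vehicle neutral wells and 100% = reference inhibitor wells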
# CDK5 p35 inh = inhibitors of human CDK5/p35 kinase; Q00535+Q15078; 0.01% of 330,000 active; Recombinant CDK5/p35, ADP-Glo luminescence, 60 min; inhibition, % at 10 µM;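 active = highest replicate inhibition of at least 50% and at least 75% of replicates reaching 50%; inconclusive = only one of the two criteria met; inactive = both criteria failed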;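 note: plate controls were DMSO neutral control for no effect and GW8510 at 10 µM for full effect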
# dFosB act-1 = mouse delta FosB homodimer activation. purified delta FosB, TAMRA-CDK5 oligo fluorescence polarization; percent of positive-control signal above neutral wells. 0.99% of 340,000 active. activation, % at 25 µM;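 active = mean activation above about 17%, with every replicate also reaching it, limit read from the data, passing the limit was not always enough; inconclusive = only one of the two conditions met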
# Target sequence (P13346 whole entry, looked up): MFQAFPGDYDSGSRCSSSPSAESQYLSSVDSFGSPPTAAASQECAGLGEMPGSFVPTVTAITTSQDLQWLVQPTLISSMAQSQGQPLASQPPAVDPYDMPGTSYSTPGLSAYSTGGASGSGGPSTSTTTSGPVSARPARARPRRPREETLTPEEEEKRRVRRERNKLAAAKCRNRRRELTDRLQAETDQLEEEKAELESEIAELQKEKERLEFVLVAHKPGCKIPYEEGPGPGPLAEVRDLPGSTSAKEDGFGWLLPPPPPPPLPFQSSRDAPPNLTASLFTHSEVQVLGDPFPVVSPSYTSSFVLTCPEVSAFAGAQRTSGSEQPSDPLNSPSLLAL
# SIRT5 block = sirtuin-5 (human) deacylase inhibition; inhibition, % at 15 µM; Q9NXA8; 1.1% of 330,000 active; AID 652115; Purified SirT5, succinyl-peptide AMC, trypsin-coupled fluorescence; in the data active = inhibition above about 15%; inconclusive = no clear call, values can overlap the other calls
# PglD inh = PglD (C. jejuni) enzyme inhibition | purified PglD enzyme, DTNB colorimetric CoA detection | inhibition, % at 12.5 µM | 0.098% of 360,000 active; in the data active = inhibition above about 16%, passing the limit was not always enough; inconclusive = no clear call, values can overlap the other calls
# FGF22 binding = shifts melting point of recombinant human FGF22; 1.5% of 340,000 active; recombinant FGF22 thermal shift, SYPRO orange fluorescence; percent of sucrose octasulfate shift, DMSO zero; activity (Tm shift, normalised), % at 9.99 µM; Q9HCT0;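 active = mean Tm shift, scaled 0 neutral to 100 positive control, at about 1.3% or above, every replicate too, limit read from the data; inconclusive = no clear call, values can overlap the other calls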
# dFosB act-2 = delta FosB (mouse) homodimer activation; shares compounds with dFosB act-1; purified delta FosB, TAMRA-CDK5 oligo fluorescence polarization; normalised: neutral wells 0, positive control 100; activation, % at 24.9 µM; 2,400 tested, under 10 active;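 active = highest replicate activation at or above 34% and every replicate reaching that threshold; inconclusive = meets only one of the two criteria; inactive = meets neither criterion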;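 note: higher polarization means more probe DNA bound by delta FosB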
# * = called active by the depositor; ? = inconclusive; · = no result shown.
SMILES,PvdQ acylase,CDK5 p35 inh,dFosB act-1,SIRT5 block,PglD inh,FGF22 binding,dFosB act-2
C#CCOCCOCCOCCNc1nc(N2CCN(C(=O)[C@H](Cc3ccc(O)cc3)n3cc([C@@H](N)C(C)CC)nn3)CC2)nc(N2CCN(C(=O)[C@H](Cc3cc4ccccc4[nH]3)n3cc([C@@H](N)C(C)CC)nn3)CC2)n1 (some centres not stated),16,3,40*,·,0,·,-7
COC(=O)C[C@@H]1CC[C@@H]2[C@H](COc3ccc(NC(=O)Nc4cccc(C)c4)cc3C(=O)N2C)O1,·,·,·,-9,-1,0,·
CCc1ccccc1NC(=O)c1cc(S(=O)(=O)N2CCc3ccccc32)cn1C,-14,-1,26*,-1,-3,-1,-8
CCOc1ccc(NC(=O)CC2C(=O)N(c3ccc(OC)c(Cl)c3)C(=S)N2C2CC2)cc1 (configuration not stated),-22,1,28*,-3,5,0,6
N#C/C(=C\c1ccc(OC(F)F)cc1)C(=O)N1CCCCC1,-11,1,-6,-4,2,0,·
COc1ccc(S(=O)(=O)Nc2cccc(-c3ccc4nncn4n3)c2)cc1,-15,2,21*,4,-1,0,3
CCC(=O)Nc1ccc(Cl)c(NC(=S)NC(=O)COc2ccc(Cl)cc2)c1,-9,0,55*,·,·,·,-1
Cc1ccc(S(=O)(=O)N(C)C[C@H]2Oc3ccc(NS(=O)(=O)c4ccc(F)cc4)cc3CC(=O)N([C@H](C)CO)C[C@H]2C)cc1,·,·,·,-2,1,0,·
OCCNC(=S)Nc1cc(Cl)cc(Cl)c1,-12,0,-3,-4,·,0,·
Cc1cccc(COc2ccc(/C=N/NC(=O)c3nnn(-c4nonc4N)c3COc3ccc(F)cc3)cc2)c1,-8,2,27*,-5,1,0,-2
Cc1ccc(S(=O)(=O)NCC(=O)NCC(=O)NCCc2ccccc2F)cc1C,-2,0,-1,-15,3,0,·
C[C@H]1CN([C@@H](C)CO)C(=O)c2cc(NS(C)(=O)=O)ccc2O[C@@H]1CN(C)C(=O)NC1CCCCC1,·,·,·,3,-10,0,·
Cc1nn(-c2ccc(F)cc2)c(Cl)c1/C=N/NC(=O)c1cccs1,-9,0,39*,·,·,·,-3
CN(C)C(/C=C/Nc1ccc(C#N)cc1)=C(C#N)C#N,-5,1,-1,·,-2,·,·
C[C@@H]1CN([C@@H](C)CO)C(=O)c2cc(NC(=O)CCC(F)(F)F)ccc2O[C@@H]1CN(C)Cc1ccc(-c2ccccc2)cc1,·,·,·,-1,0,0,·
Cc1cc(N/N=C/c2cccc(Cl)c2)nc(NCc2ccccc2)n1,-5,0,41*,·,-4,·,3
N#Cc1c(F)cccc1N1CCC(C#N)CC1,9,-1,7,-10,·,0,·
COc1ccc2c(Cl)c(C(=O)NC3CCS(=O)(=O)C3)sc2c1 (configuration not stated),-9,-1,-5,·,7,·,·
CCOc1ccccc1NC(=O)Cn1nnc(C(=O)NCc2ccco2)c1N,7,0,28*,·,-9,·,4
Cc1[nH]c(=S)c(C#N)c(C)c1Cc1ccccc1,·,·,·,-2,-2,0,·
CC(=O)c1cccc(NC(=O)c2cc(-c3ccc(F)cc3)on2)c1,-11,-1,25*,6,-2,0,1
CC(=O)c1sc(NC(=O)c2ccc(F)c(F)c2)nc1C,1,1,28*,·,-5,·,1
COc1cccc2c1[C@@H]1CN(CCCCn3c(=O)[nH]c4c(sc5ncc(-c6ccccc6)nc54)c3=O)C[C@@H]1CO2,-7,-2,40*,-8,-2,0,0
C[C@H]1CN([C@@H](C)CO)C(=O)c2cc(C#CC3CCCC3)cnc2O[C@@H]1CN(C)C(=O)C1CC1,·,·,·,3,0,0,·
Cc1ccc(-c2nnn(CC(=O)NC3CCCc4ccccc43)n2)cc1 (configuration not stated),1,·,25*,·,-3,·,-1
COc1ccccc1/C=N/NC(=O)c1sc(C)nc1C,4,1,-19,-2,-3,0,·
CCCCn1c(SCC(=O)N2CC(C)CC(C)C2)nc2cc(S(N)(=O)=O)ccc21 (configuration not stated),-6,0,-10,·,2,·,·
